Experimental data published in paper PMC4552634, “A New Set of Chemical Starting Points with Plasmodium falciparum Transmission-Blocking Potential for Antimalarial Drug Discovery” (PLoS ONE, 2015).
Read-outs that look alike come from different tables or passages of the source. In all, about 13,000 compounds went through this assay and about 3,200 (25%) showed an effect of 50% or more. The list shows a part of the results.

System: P. falciparum stage V gametocytes
Design: BacTiter-Glo ATP luminescence viability of purified stage V gametocytes in 384-well plates, per cent inhibition versus DMSO
Settings: 48 h, 5 µM, inhibitor

SMILES	% Inhibition [%]	% Inhibition (% Inhibition) [%]
Cc1cc(C2CCN(CCCCNC(=O)c3ccc(-c4ccc(C(F)(F)F)cc4)cc3)CC2)c(C)cc1OCCOC1CCCCO1 (stereo not shown) [TCMDC-138802]	-43.58	
COc1cc(Nc2ccnc3ccc(C(C)(C)C)cc23)cc(OC)c1OC [TCMDC-138886]	-36.54	
COC(=O)c1ccc2[nH]cc(C3CCN(CCC4CCN(C(=O)/C=C/c5ccc(Cl)c(Cl)c5)CC4)CC3)c2c1 [TCMDC-139787]	19.69	
COc1ccc(CNC2CCN(C)CC2)cc1-c1ccc(S(=O)(=O)NCc2ccccc2)s1 [TCMDC-132253]	85.45	
Cc1cc(N)nc2ccc(-c3ccc(CN)cc3)cc12 [TCMDC-137785]	97.26	
COc1ccc2nccc([C@@H](O)CN3CCC(NC(=O)C(c4cc5ccccc5s4)N4CCN(c5ccccc5OC)CC4)CC3)c2c1 (stereo partly shown) [TCMDC-140998]	-1.294	
COc1ccc(-c2cc(C(=O)N[C@@H](CC3CCCCC3)C(=O)NC3CCCc4ccccc43)ccc2O)cc1 (stereo partly drawn) [TCMDC-140806]	24.41	
N#CCCN1CCN(Cc2cccc(-c3ccc(-c4nc5ccc(C(F)(F)F)cc5[nH]4)cc3)c2)CC1 [TCMDC-133844]	-10.1	
N#Cc1ccc(-c2ccc(C(=O)Nc3ccc4c(c3)CCN(C3CCC3)CC4)nc2)cc1 [TCMDC-136032]	15.17	
Cc1c(-c2cccc(C(C)(C)NC3CCN(Cc4ccccc4)CC3)c2)cnc(N)c1C [TCMDC-138300]	70.88	
OC(c1cccc2ccccc12)C1CN(CCc2ccccc2)CCC1(O)c1ccccc1 (stereo not drawn) [TCMDC-131998]	42.45	
CC(C)(C)c1nn(-c2ccccc2)c2[nH]c(=O)c(CNC3CCCCC3)cc12 [TCMDC-123551]	7.742	
COc1ccc(CCc2ccc(-c3c(C)[nH]c(C)c(Cl)c3=O)cc2)cc1 [TCMDC-135654]	77.1	
CC(C)N=C(N)NN=Cc1ccc(Cl)c(Cl)c1 [TCMDC-138131]	-38.45	
NC(=O)C1CCN(Cc2ccc(-c3ccc(-c4nc5cc(C(F)(F)F)ccc5[nH]4)s3)cc2)CC1.O=C(O)C(F)(F)F [TCMDC-132687]	-37.37	
O=C(CSc1n[nH]c(=O)n1Cc1ccccc1)Nc1ccccc1-c1ccccc1 [TCMDC-123557]	0.01985	
Cc1ccc(/C=C/C(=O)NCCCCCN2CCN(C(=O)Nc3ccc(Cl)c(C(F)(F)F)c3)CC2)cc1 [TCMDC-136099]	10.82	
Cc1nc(-c2ccc(-c3ccc(C(=O)Nc4ccc(-n5ccnc5)c(N5CCN(C)CC5)c4)cc3)c(C)c2)no1 [TCMDC-131988]	33.17	
Nc1c2c(nc3cc(NC(=O)c4ccc([N+](=O)[O-])cc4)ccc13)CCCC2 [TCMDC-138975]	103.7	
CCN(CCNC(=O)Nc1cc(C(F)(F)F)cc(C(F)(F)F)c1)c1cccc(C)c1 [TCMDC-140386]	-30.95	
CC(CN(C)C)C(=O)Nc1cccc(-c2ccc(-c3nc4ccc(C(F)(F)F)cc4[nH]3)cc2)c1 (stereo not shown) [TCMDC-137112]	-57.5	
O=C(NCCN1CCCCC1)c1cc2cc(-c3ccccc3)ccc2n1S(=O)(=O)c1ccccc1 [TCMDC-139102]	37.88	

SMILES	% Inhibition [%]	% Inhibition (% Inhibition) [%]
CCc1cccc(OCC2CCCN(c3ccc(C(=O)NC4CC4)cn3)C2)c1 (stereo not drawn) [TCMDC-134039]	7.857	
O=S(=O)(c1ccc(OCc2ccc(Cl)cc2)cc1)c1cc2c(cc1O)CCN(C1CCC1)CC2 [TCMDC-135997]	28.22	
Cc1cccc2nc(-c3ccc(-c4ccc(CN5CCN(CC6CCCN(C)C6)CC5)cc4)s3)[nH]c12.O=C(O)C(F)(F)F (stereo not shown) [TCMDC-133899]	90.54	
O=c1cc(NCCCNCc2ccc3c(c2)OC(F)(F)O3)[nH]c2ccccc12 [TCMDC-139426]	-44.23	
CNC(=O)NC1=NC(C)(C)N(OCc2ccc(Cl)c(Cl)c2)C(NC(=O)NC)=N1 [TCMDC-131694]	10.36	
CCCN(Cc1ccc(OCC)cc1)Cc1cc(=O)c2cc(Cl)ccc2[nH]1 [TCMDC-124740]	40.3	
COc1ccc2nccc([C@@H](O)CN3CCC(NC(=O)/C=C/c4ccc5[nH]c(=O)ccc5c4)CC3)c2c1 [TCMDC-141032]	-20.87	
COc1ccc(NC(=O)c2c(NC(=O)c3cccs3)sc3c2CCCC3)cc1 [TCMDC-125745]	-21.48	
Cc1cc(=O)c(-c2ccc(S(=O)(=O)c3ccc(Cl)cc3)cc2)c(C)[nH]1 [TCMDC-137417]	53.38	
CCc1ccccc1N1CCN(CCCC(=O)c2ccc(NC(=O)c3ccc(Cl)cc3)cc2)CC1 [TCMDC-138230]	-10.32	
Cc1n[nH]c(C)c1C1CCN(CC2CCC(NC(=O)/C=C/c3ccc(Cl)c(Cl)c3)CC2)CC1 (stereo not shown) [TCMDC-139624]	34.25	
O=S(=O)(NCCN1CCCC1)c1ccc(-c2ccc(CNCc3ccc(F)cc3)cc2)cc1F [TCMDC-132287]	42.7	
O=C(/C=C/c1ccc(Cl)cc1)NCCCCCN1CCCN(C(=O)Nc2ccc(F)c(Cl)c2)CC1 [TCMDC-136101]	-6.119	
CC(C)(C)c1cc(C(=O)N2CCN(c3ccc(C(F)(F)F)cn3)CC2)n(Cc2ccc(F)cc2)n1 [TCMDC-123791]	22.03	
O=S(=O)(NCCN1CCCC1)c1ccc(-c2ccc(CNCc3ccsc3)cc2)cc1F [TCMDC-132288]	40.86	
O=C(Nc1ccc(Cl)cc1)OCCn1nnnc1C(c1ccc(Cl)cc1)N1CCOCC1 (stereo not shown) [TCMDC-124138]	-11.24	
COc1ccc2[nH]c(C(=O)Nc3ccc4nc(-c5ccccc5)[nH]c4c3)cc2c1 [TCMDC-134305]	-25.97	
Oc1cccc(-c2nc3cc(C4=NC5CCCCC5N4)ccc3[nH]2)c1 (stereo not shown) [TCMDC-138108]		-4.911
O=C(Cc1cnc[nH]1)Nc1ccc(-c2ccc(-c3nc4ccc(F)cc4[nH]3)cc2)cc1 [TCMDC-136781]	-5.638	
NC(=O)C1CCN(Cc2ccc(-c3ccc(-c4nc5cc(F)ccc5[nH]4)cc3)cc2)CC1.O=C(O)C(F)(F)F [TCMDC-132693]	4.411	
Oc1ccc(CCNCCCCNCCc2ccc(Cl)cc2)cc1O [TCMDC-131265]	107	
